# Measurements taken from PubChem BioAssay AID504329 (Southern Research Specialized Biocontainment Screening …, 2011).
# In all, about 340,000 compounds went through this assay and about 1,000 (0.29%) were called active. Cut-off read from the data, not from the text of the source: inconclusive = inhibition above about 27% without an active follow-up result; inactive = below that. Not all results are given here. Results with a measured potency or affinity are listed apart.
# Assay: H1N1 influenza NS1A inhibitors, functional cell based assay (AID 504329)
# Conditions: percent inhibition, at 12.5 µM, stronger effect = higher value
row,SMILES,inhibition
1,COc1ccc(Cl)cc1C(=O)NC1=NCCS1,3.24% (inactive)
2,N#Cc1ccc(Oc2ncccn2)cc1,-1.76% (inactive)
3,CC(=O)Nc1ccc(S(=O)(=O)N(C)CC(=O)OCC(=O)c2cc(C)n(-c3ccc4c(c3)OCO4)c2C)cc1,4.97% (inactive)
4,COc1cc(/C=C2\SC(=O)N(c3ccc(Cl)cc3)C2=O)cc([N+](=O)[O-])c1O,-5.87% (inactive)
5,COc1cc(/C=C2\SC(=O)N(Cc3ccc(F)cc3)C2=O)cc([N+](=O)[O-])c1O,26.1% (inactive)
6,CCN(CC)c1ccc(NC(=O)c2ccc3c(c2)OCO3)cc1,21.3% (inactive)
7,CCN(CC)c1ccc(C(=O)Nc2cccc(F)c2)cc1,0.06% (inactive)
8,Cc1cc(C(=O)OCC(=O)Nc2ccccc2C)c(C)o1,-4.72% (inactive)
9,Cc1c(N=C2C(=O)Nc3ccccc32)c(=O)n(-c2ccccc2)n1C,11% (inactive)
10,Cc1c(N=c2scc(-c3ccccc3)n2C)c(=O)n(-c2ccccc2)n1C,-5.38% (inactive)
11,Cc1ccc(N2C(=O)CN(Cc3ccccc3)C2=S)cc1C,-6.48% (inactive)
12,O=[N+]([O-])c1cc(/C=N\Nc2ccccn2)ccc1Cl,-4.08% (inactive)
13,O=C(N/N=C/c1ccc(O)c([N+](=O)[O-])c1)c1ccncc1,13.6% (inactive)
14,COc1ccc(CC(=O)Nc2cc(S(=O)(=O)N3CCOCC3)ccc2N2CCCC2)cc1OC,2.03% (inactive)
15,NC(=O)c1ccc(-c2c(-c3ccccc3)sc3ccccc23)cc1,-3.51% (inactive)
16,CCOC(=O)N1CCC(NC(=O)CCc2c(C)nc3c(c(C)nn3C(C)(C)C)c2C)CC1,0.25% (inactive)
17,CNC(=S)NNc1nc(-c2ccccc2)c2cc(Cl)ccc2n1,8.4% (inactive)
18,Nc1c(Cl)ncnc1N/N=C/c1ccc(O)cc1,-15.8% (inactive)
19,COc1ccc(/C=N/Nc2ncnc(Cl)c2N)cc1OC,-17% (inactive)
20,Nc1c(Cl)ncnc1N/N=C/c1cccc(O)c1,17.6% (inactive)
21,COc1ccccc1/C=N/Nc1nccnc1Cl,4.08% (inactive)
22,COc1ccc(/C=N/Nc2nccnc2Cl)c(OC)c1,-10.3% (inactive)
23,Nc1c(Cl)ncnc1N/N=C/c1ccnc2ccccc12,-0.57% (inactive)
24,Cc1cccc(NC(=S)NCc2ccc(F)cc2)c1C,-12.3% (inactive)
25,CN1CCN(c2ccc(CNC(=O)c3cc4ccccc4o3)cc2)CC1,-11.5% (inactive)
26,CCOC(=O)N1CCN(S(=O)(=O)c2ccc(C(=O)Nc3sc4c(c3C(N)=O)CC(C)(C)NC4(C)C)cc2)CC1,-1.86% (inactive)
